# Assay results as given in PubChem BioAssay AID1347075 (National Center for Advancing Translational Sciences (NCATS), 2019).
# Hit rate of the full screen: of about 400,000 compounds, about 5,500 (1.4%) were called active. Inconclusive results (about 9%) are left out. The full list was thinned out, with actives kept by preference. A number with no mark means an inactive call. Calls come from the whole dose curve; as a rule, active = well fitted cell-killing curve with a large enough effect; inconclusive = small, poorly fitted or top-dose-only effect, or effect the other way; inactive = flat fitted curve, though single readings scatter.
# Test: qHTS assay for MDR1-selective chemotherapeutics: Primary screen using the parental adenocarcinoma cell KB-3-1; note: nearly all actives have a fitted effect of over 60% in size
# Conditions: KB-3-1 viability, CellTiter-Glo ATP luminescence, 72 h; series mostly up to 46.1 µM; activity change, negative = cytotoxic: at the top concentration
# In short: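 Screening of KB-3-1 cells (DMEM, 10% FBS, phenol-red free) ran from lowest to highest compound concentration; after 72 h at 37 °C viability was read luminescently and curves fitted.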
# % is set by controls: 0 for no effect and ±100 for the full control effect; potency is the fitted concentration of half-maximal effect.
Structure (SMILES),"activity change, negative = cytotoxic [%]",Potency
COc1ccc(NC(=O)c2cnc(Nc3ccc(C)c(Cl)c3)c3ccccc23)cc1OC,13.9,
Cc1nc2c(c(C)nn2-c2ccccc2)c(C)c1CCC(=O)NCCc1ccc(Cl)cc1,4.93,
Cc1ccc(C(=O)Nc2ccc3[nH]c(=O)c(=O)[nH]c3c2)cc1,11.4,
Cc1ccc(Cn2c(C)c3cnn(CC(=O)NCc4ccccn4)c(=O)c3c2C)cc1,-23.7,
CCS(=O)(=O)N1CCc2cc(C(=O)N3CCN(c4ccccc4OC)CC3)ccc21,,14.6 µM (active)
CCCOC(=O)c1[nH]c2c(c1C)C(=O)CC(c1cccs1)C2 (configuration not stated),,0.651 µM (active)
Cc1oc(C)c2c(=O)cc(-c3ccc4c(c3)OCO4)cc(OC(=O)c3ccc(Cl)cc3)c12,5.96,
Cc1ccc(C(=O)Cn2cccn2)cc1,11.3,
COc1ccccc1CNC(=O)C(Cc1ccccc1)NS(=O)(=O)c1ccc2c(c1)oc(=O)n2C (configuration not stated),0.116,
O=C(NCc1ccc2c(c1)CCN2C(=O)c1ccccc1)c1ccccc1,4.06,
O=C(Nc1cccc(S(=O)(=O)Nc2ccc(Cl)cc2)c1)c1ccc2c(c1)OCCO2,,8.2 µM (active)
C/C(=N\Nc1ccc(Cl)nn1)c1ccccc1O,,14.6 µM (active)
CC(C)(C)c1ccc(S(=O)(=O)N2CCN(C(=O)c3cc(-c4ccc(Br)cc4)n[nH]3)CC2)cc1,1.19,
CC(Nc1ccc(-c2nc(-c3ccco3)no2)cc1[N+](=O)[O-])c1ccccc1 (configuration not stated),-23.5,
O=[N+]([O-])c1ccc(S(=O)(=O)N2CCN(c3nc(-c4ccccc4)nc4ccccc34)CC2)cc1,29.8,
C=CCn1c(CC(=O)Nc2cccc(OC)c2)nnc1SCC(=O)NC1CCCCC1,19,
O=C(Nc1ccc2ccccc2c1)Nc1nnc(-c2ccc(O)cc2)s1,9.05,
CCOC(=O)c1ccc(-c2ccc(/C=C(\C#N)C(=O)Nc3ccc(C)cc3)o2)cc1,10.4,
CCOc1ccc(C(NC(=O)c2cc(OC)c(OC)c(OC)c2)c2cc(Cl)c3cccnc3c2O)cc1 (configuration not stated),1.48,
COC(=O)C1C(=O)c2c([nH]c(C(=O)OCCSC)c2C)CC1C (configuration not stated),5.65,
CCOc1ccc(NC(=O)c2cn(C3CCCCC3)c(=O)c3c2c2ccccc2n3C)cc1,-1.1,
Cc1ccc(S(=O)(=O)N(C)C2(C)CCS(=O)(=O)C2)cc1 (configuration not stated),4.15,
CCS(=O)(=O)N1CCc2cc(C(=O)NCc3ccc(OC)cc3)ccc21,0.614,
Cc1ccc2cccc(NC(=O)C(C)Oc3ccc(C)c(C)c3)c2n1 (configuration not stated),-2.07,
CCOC(=O)C1=C(CCc2ccccc2)NC(=O)NC1c1ccc2ccccc2c1 (configuration not stated),,23.1 µM (active)

Structure (SMILES),"activity change, negative = cytotoxic [%]",Potency
Cc1oc2ncnc(N3CCCCC3)c2c1C(=O)N1CCN(c2cccc(Cl)c2)CC1,-8.44,
Cc1cc(Cl)ccc1NC(=O)Cc1ccc(NC(=O)N2CCCCc3ccccc32)cc1,6.97,
COc1ccccc1CCNC(=O)C(=O)NCCC1CCCCN1S(=O)(=O)c1cccs1 (configuration not stated),-17.7,
COc1cc(NC(=O)CCn2nc(C)cc2C)cc(OC)c1OC,14.8,
COc1ccc(-c2cc(NCc3ccc(F)cc3)n3cnnc3n2)cc1,0.251,
COc1ccc(-c2noc(CSc3nnc(-c4ccccc4)n3-c3ccc(F)cc3)n2)c(OC)c1,-29.3,
COCCNC(=O)c1ccc(S(=O)(=O)c2ccc(Cl)cc2)c(NC(C)=O)c1,-5.96,
CCOc1ccc(C(CCc2ccccc2)NC(=O)c2ccc(OC)c(OC)c2)cc1OCC (configuration not stated),-6.52,
COc1ccccc1/C=C/C=N/n1c(-c2ccc(Cl)cc2Cl)n[nH]c1=S,4.22,
Cc1cc(C)c2oc(C(=O)Nc3ccc(S(=O)(=O)N(C)c4ccccc4)cc3)cc(=O)c2c1,4.69,
Nc1ccc(C(=O)N2CCN(S(=O)(=O)c3ccc(Cl)cc3)CC2)cc1[N+](=O)[O-],-16.3,
CCCc1nc2scc(-c3ccc(C)cc3)c2c(=O)n1N,-2.91,
O=C(CCNC(=O)c1ccc(Cl)cc1)NC1CCCc2ccccc21 (configuration not stated),,7.31 µM (active)
CN(C)c1ccc(/C=C/C=C/c2ccnc3ccccc23)cc1,,5.8 µM (active)
Cc1ccn2c(-c3csc(Nc4ccc(C(=O)O)cc4)n3)c(C)nc2c1,-6.25,
CN(NC(=O)c1ccccc1)c1nc2ccccc2nc1C(F)(F)F,,2.91 µM (active)
CCCn1nc(C(=O)Nc2ccc3nc(C)sc3c2)c2ccccc2c1=O,-0.715,
O=C(NCCC1CCCCN1S(=O)(=O)c1ccc(F)cc1)C(=O)NC1CC1 (configuration not stated),9.7,
COc1cccc(CNC(=O)C(=O)NCC(c2cccs2)S(=O)(=O)c2ccccc2)c1 (configuration not stated),-21,
Cc1c(-c2nsc(NC(=O)c3cccc(Cl)c3)n2)nnn1-c1ccccc1C(F)(F)F,,23.1 µM (active)
CC(C)c1nnc(NC(=O)COC(=O)/C=C/c2ccc([N+](=O)[O-])cc2)s1,-2.43,
Cc1ccc2nc(-c3ccco3)c(Cc3cccc(Cl)c3)n2c1,-2.85,
CN(C)c1ccc(/C=C/C(=O)c2ccc(O)cc2)cc1[N+](=O)[O-],,20.6 µM (active)
CCc1cnc2c(c1SCC(=O)c1ccccc1)c(=O)n(C)c(=O)n2C,9.68,
COc1cc2c(-c3ccc4c(c3)OCO4)c(-c3ccsc3)oc(=O)c2cc1OC,-11.2,

Structure (SMILES),"activity change, negative = cytotoxic [%]",Potency
COc1cc(Cl)ccc1Nc1ncc(C(=O)N2CCN(c3ccccc3OC)CC2)c2ccccc12,-1.69,
CCN(Cc1ccccc1)Cc1c(O)ccc2c(=O)c(-c3ccc(Cl)cc3Cl)coc12,1.32,
COC(=O)c1scc(-c2ccc(C)cc2)c1S(=O)(=O)Nc1cc(Cl)c(OC)cc1OC,-0.714,
CCOc1cc(/C=C(\C#N)c2nc(-c3cccs3)c(NC(C)=O)s2)ccc1O,,8.2 µM (active)
COc1ccc(NC(=O)CCCN2C(=O)CCn3nc(-c4cn(C)c5ccccc45)cc32)cc1OC,11.5,
N#CC1=C(N)Oc2cc(O)ccc2C1C1CCCCC1 (configuration not stated),0,
CCc1nc2onc(C)c2c(=O)n1CC(=O)O,-2.75,
CCOc1ccc(-c2cc3c(=O)n(CC(=O)NCc4ccc(OC)cc4)ccn3n2)cc1,0.871,
COCCn1nnnc1C(c1cc2ccc(OC)cc2[nH]c1=O)N1CCc2ccccc2C1 (configuration not stated),0.603,
Cc1cccc(-n2ncc(C(=O)N3CCC(C)CC3)c2C2CCN(C(=O)OC(C)(C)C)CC2)c1,1.23,
COc1cc(/C=C2\Oc3ccc(C#Cc4ccc(O)cc4)cc3C2=O)cc(OC)c1,,16.4 µM (active)
Cc1ccc2nc(CNC(=O)c3ccccc3)[nH]c2c1,2.91,
O=S(=O)(NC1CC1)c1ccc(Cl)cc1,-3.47,
N#C/C(=C\c1cccc(F)c1)c1nc(-c2cc3c(ccc4ccccc43)oc2=O)cs1,9.73,
CC(C)Oc1cccc(-c2cnc(N3CCC(C(N)=O)CC3)s2)c1,16.4,
COc1ccc(NC(=O)CN2CCCN(Cc3ccccc3)S2(=O)=O)cc1,-9.93,
Cc1ccc(C(=O)CSc2nc(-c3ccccc3)nc3c2CCCC3)c(C)c1,-1.42,
CNC(=O)CN1C(=O)c2cccnc2Sc2ccccc21,2.16,
O=C(NC1CCCCC1)c1ccc(Cn2c(SCc3ccccc3)nc3cccnc32)cc1,7.78,
CCCCOC(=O)CSc1ncnc2sc3c(c12)CCC(C)C3 (configuration not stated),-2.69,
CCOc1ccc(N(CC)C(=O)c2cc3c(=O)oc4ccccc4c3s2)cc1,18.5,
N#CCSc1nc(-c2ccccc2)nc2ccc(F)cc12,-4.14,
O=C(CCl)Nc1cccc(CP(=O)(c2ccccc2)c2ccccc2)c1,,13 µM (active)
CCCc1nc2sc3c(c2c(=O)n1NC(=O)CCCl)CCCC3,,23.1 µM (active)
COc1ccc(NS(=O)(=O)c2ccc(NC(C)=O)cc2)cc1OC,,14.6 µM (active)

Structure (SMILES),"activity change, negative = cytotoxic [%]",Potency
Cc1ccc(-c2nc(=N)sn2Cc2ccccc2)cc1,-13.7,
CC1CCCCC1NC(=O)/C(C#N)=C/C=C/c1ccccc1[N+](=O)[O-] (configuration not stated),,5.8 µM (active)
COc1ccc(CCNc2ncnc3c2cnn3-c2ccc(C)cc2)cc1,6.58,
COc1ccccc1N1CCN(CCCNC(=O)c2cnn(-c3ccccc3Cl)c2C2CCN(C(=O)OC(C)(C)C)CC2)CC1,-8.96,
CC1=C(C(=O)OCC2CCCCC2)C(c2c(F)cccc2Cl)CC(=O)N1 (configuration not stated),12.9,
O=C(CC1Oc2ccccc2NC1=O)NCc1ccc(F)cc1 (configuration not stated),7.27,
COc1cc(NS(=O)(=O)c2ccc3ccccc3c2)c2ncccc2c1,,6.51 µM (active)
COc1ccc(S(=O)(=O)NCC(c2ccc(N(C)C)cc2)N2CCc3ccccc32)cc1OC (configuration not stated),-19.8,
COc1cc(NC(=O)Cn2nc(-c3ccc(C)c(C)c3)ccc2=O)cc(OC)c1,5.25,
CN(c1ccccc1)S(=O)(=O)c1ccc(NC(=O)COc2ccccc2)cc1,0,
CCc1ccccc1NC(=O)CSc1nc(C)c(C(=O)Nc2ccccc2)c(-c2ccc(Cl)cc2)c1C#N,9.75,
COc1ccc(Nc2cc(Sc3ccc(OC)cc3)ncn2)cc1,-20.2,
O=C1CCc2cc(S(=O)(=O)Nc3cccc(Oc4ccccc4)c3)ccc2N1,-28.1,
CC(C)c1ccc(-c2noc(C3CCCN(S(C)(=O)=O)C3)n2)cc1 (configuration not stated),,20.6 µM (active)
CCOC(=O)N1CCN(C(=O)COCc2cc(-c3ccc4c(c3)OCO4)on2)CC1,-9.83,
COc1ccc2nc(N3CCN(C(=O)c4ccc([N+](=O)[O-])o4)CC3)sc2c1,,16.4 µM (active)
O=C(COc1ccccc1F)Nc1ccc(C(=O)OCc2cc(=O)n3nc(C4CC4)sc3n2)cc1,1.59,
Cc1ccc(C)c(N2CCN(S(=O)(=O)c3ccc4c(c3)C(C(C)C)C(=O)N4)CC2)c1 (configuration not stated),,inactive
Cc1cccc(N(C)C(=O)c2cc3c(=O)[nH]c4ccc(C)cc4c3s2)c1,,7.31 µM (active)
COc1ccc(C(C)=O)cc1CSc1nc2nc(C)cc(C)n2n1,-8.05,
CC(=O)Nc1ccc(Nc2c3ccccc3nc3ccccc23)cc1,,4.61 µM (active)
CCOC(=O)c1ccccc1NC(=O)CCc1c(C)nc2c(c1C)c(=O)n(C)c(=O)n2C,2.75,
